Data from PMC12820563, “FoxP3 forms a head-to-head dimer in vivo and stabilizes its multimerization on adjacent microsatellites”.
In all, about 16,000 sequences were measured (“rpm ratio (pull-down/input)”: median about 0.5, highest 2% from about 5.5 on). The list comes from a sample in which the highest values are over-represented; it also holds similar and randomly drawn sequences.

molecular target: T1, MBP-FoxP3dN (Mus musculus, UniProt Q99JB6 188-423); experiment: PD-seq (MBP pull-down with sequencing); 20 mM Tris-HCl pH 7.5, 100 mM NaCl, 1.5 mM MgCl2, 0.4 uM protein, 0.1 uM dsDNA library, 30 min, room temperature, amylose pull-down; high values mean tight binding; conditions: protein: recombinant; tags: His6-MBP; chain copies: 2; dsDNA, one strand shown
T1 sequence: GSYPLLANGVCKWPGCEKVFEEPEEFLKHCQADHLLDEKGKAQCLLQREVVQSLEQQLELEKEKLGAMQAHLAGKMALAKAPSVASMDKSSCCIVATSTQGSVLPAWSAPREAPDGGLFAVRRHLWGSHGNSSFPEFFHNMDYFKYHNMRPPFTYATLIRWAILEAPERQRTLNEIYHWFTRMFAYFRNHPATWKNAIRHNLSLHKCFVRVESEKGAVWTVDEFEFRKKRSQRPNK
Method in brief: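 A degenerate double-stranded DNA library, filled in with Klenow, was added at 0.1 µM to 0.4 µM His6-MBP-tagged mouse FoxP3 or FoxP1 fragment lacking the N-terminus, expressed in E. coli. Incubation lasted 30 min at room temperature in Tris pH 7.5 buffer with NaCl and MgCl2, after which complexes were collected on amylose resin, washed three times, digested with proteinase K to free the DNA, barcoded by PCR and sequenced by Illumina. Binding is the pooled-replicate reads-per-million enrichment of pull-down over input.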

Sequence | binding signal
GATGATTGTTCTCCCAGCTGATGAATTTGCCTTGTCGAGTAAACAAATTTTCCTAATCTTTCTGTTCAAGCGCCATCTAC | 1.15 RPM ratio (pull-down/input)
GATGATTGTTCTCCCAGCTGATGAATTTGCAGCTTCGAGTAAACAAATTTTCCTAATCTTTCTGTTCAAGCGCCATCTAC | 1.22 RPM ratio (pull-down/input)
GATGATTGTTCTCCCAGCTGATGAATTCCGTCAATCGAGTAAACAAATTTTCCTAATCTTTCTGTTCAAGCGCCATCTAC | 0.393 RPM ratio (pull-down/input)
GATGATTGTTCTCCCAGCTGATGAATTCAGCAACTCGAGTAAACAAATTTTCCTAATCTTTCTGTTCAAGCGCCATCTAC | 4.78 RPM ratio (pull-down/input)
GATGATTGTTCTCCCAGCTGATGAATTGATTGTGTCGAGTAAACAAATTTTCCTAATCTTTCTGTTCAAGCGCCATCTAC | 3.72 RPM ratio (pull-down/input)
GATGATTGTTCTCCCAGCTGATGAATTTATTTAGTCGAGTAAACAAATTTTCCTAATCTTTCTGTTCAAGCGCCATCTAC | 5.5 RPM ratio (pull-down/input)
GATGATTGTTCTCCCAGCTGATGAATTTGCAATTTCGAGTAAACAAATTTTCCTAATCTTTCTGTTCAAGCGCCATCTAC | 2.77 RPM ratio (pull-down/input)
GATGATTGTTCTCCCAGCTGATGAATTTTTTGTGTCGAGTAAACAAATTTTCCTAATCTTTCTGTTCAAGCGCCATCTAC | 0.531 RPM ratio (pull-down/input)
GATGATTGTTCTCCCAGCTGATGAATTAATGAGATCGAGTAAACAAATTTTCCTAATCTTTCTGTTCAAGCGCCATCTAC | 0.246 RPM ratio (pull-down/input)
GATGATTGTTCTCCCAGCTGATGAATTTTGTTCCTCGAGTAAACAAATTTTCCTAATCTTTCTGTTCAAGCGCCATCTAC | 1.64 RPM ratio (pull-down/input)
GATGATTGTTCTCCCAGCTGATGAATTTATTGTGTCGAGTAAACAAATTTTCCTAATCTTTCTGTTCAAGCGCCATCTAC | 6.95 RPM ratio (pull-down/input)
GATGATTGTTCTCCCAGCTGATGAATTGGTGGCTTCGAGTAAACAAATTTTCCTAATCTTTCTGTTCAAGCGCCATCTAC | 0.748 RPM ratio (pull-down/input)
GATGATTGTTCTCCCAGCTGATGAATTTTCCTTATCGAGTAAACAAATTTTCCTAATCTTTCTGTTCAAGCGCCATCTAC | 0.31 RPM ratio (pull-down/input)
GATGATTGTTCTCCCAGCTGATGAATTTGTGTAATCGAGTAAACAAATTTTCCTAATCTTTCTGTTCAAGCGCCATCTAC | 4.48 RPM ratio (pull-down/input)
GATGATTGTTCTCCCAGCTGATGAATTTTTTGATTCGAGTAAACAAATTTTCCTAATCTTTCTGTTCAAGCGCCATCTAC | 0.323 RPM ratio (pull-down/input)
GATGATTGTTCTCCCAGCTGATGAATTAGTTCTTTCGAGTAAACAAATTTTCCTAATCTTTCTGTTCAAGCGCCATCTAC | 0.409 RPM ratio (pull-down/input)
GATGATTGTTCTCCCAGCTGATGAATTTATCTCCTCGAGTAAACAAATTTTCCTAATCTTTCTGTTCAAGCGCCATCTAC | 0.631 RPM ratio (pull-down/input)
GATGATTGTTCTCCCAGCTGATGAATTGTCAGAGTCGAGTAAACAAATTTTCCTAATCTTTCTGTTCAAGCGCCATCTAC | 0.234 RPM ratio (pull-down/input)
GATGATTGTTCTCCCAGCTGATGAATTGTAGCGGTCGAGTAAACAAATTTTCCTAATCTTTCTGTTCAAGCGCCATCTAC | 0.618 RPM ratio (pull-down/input)
GATGATTGTTCTCCCAGCTGATGAATTACGCAAATCGAGTAAACAAATTTTCCTAATCTTTCTGTTCAAGCGCCATCTAC | 0.792 RPM ratio (pull-down/input)
GATGATTGTTCTCCCAGCTGATGAATTGTACCCATCGAGTAAACAAATTTTCCTAATCTTTCTGTTCAAGCGCCATCTAC | 0.472 RPM ratio (pull-down/input)

Sequence | binding signal
GATGATTGTTCTCCCAGCTGATGAATTGATCAGGTCGAGTAAACAAATTTTCCTAATCTTTCTGTTCAAGCGCCATCTAC | 0.232 RPM ratio (pull-down/input)
GATGATTGTTCTCCCAGCTGATGAATTCGGAACGTCGAGTAAACAAATTTTCCTAATCTTTCTGTTCAAGCGCCATCTAC | 0.297 RPM ratio (pull-down/input)
GATGATTGTTCTCCCAGCTGATGAATTTTGCATGTCGAGTAAACAAATTTTCCTAATCTTTCTGTTCAAGCGCCATCTAC | 6.69 RPM ratio (pull-down/input)
GATGATTGTTCTCCCAGCTGATGAATTTAGCTACTCGAGTAAACAAATTTTCCTAATCTTTCTGTTCAAGCGCCATCTAC | 1.83 RPM ratio (pull-down/input)
GATGATTGTTCTCCCAGCTGATGAATTGACTATGTCGAGTAAACAAATTTTCCTAATCTTTCTGTTCAAGCGCCATCTAC | 0.449 RPM ratio (pull-down/input)
GATGATTGTTCTCCCAGCTGATGAATTAGTAGGGTCGAGTAAACAAATTTTCCTAATCTTTCTGTTCAAGCGCCATCTAC | 1.4 RPM ratio (pull-down/input)
GATGATTGTTCTCCCAGCTGATGAATTGTGCACCTCGAGTAAACAAATTTTCCTAATCTTTCTGTTCAAGCGCCATCTAC | 2.92 RPM ratio (pull-down/input)
GATGATTGTTCTCCCAGCTGATGAATTGTGGTACTCGAGTAAACAAATTTTCCTAATCTTTCTGTTCAAGCGCCATCTAC | 1.06 RPM ratio (pull-down/input)
GATGATTGTTCTCCCAGCTGATGAATTTGCTTGCTCGAGTAAACAAATTTTCCTAATCTTTCTGTTCAAGCGCCATCTAC | 6.22 RPM ratio (pull-down/input)
GATGATTGTTCTCCCAGCTGATGAATTTCCACGATCGAGTAAACAAATTTTCCTAATCTTTCTGTTCAAGCGCCATCTAC | 0.211 RPM ratio (pull-down/input)
GATGATTGTTCTCCCAGCTGATGAATTTTGGCCTTCGAGTAAACAAATTTTCCTAATCTTTCTGTTCAAGCGCCATCTAC | 2.06 RPM ratio (pull-down/input)
GATGATTGTTCTCCCAGCTGATGAATTAGGGGTTTCGAGTAAACAAATTTTCCTAATCTTTCTGTTCAAGCGCCATCTAC | 0.738 RPM ratio (pull-down/input)
GATGATTGTTCTCCCAGCTGATGAATTCCTGAAATCGAGTAAACAAATTTTCCTAATCTTTCTGTTCAAGCGCCATCTAC | 0.237 RPM ratio (pull-down/input)
GATGATTGTTCTCCCAGCTGATGAATTCTTGACTTCGAGTAAACAAATTTTCCTAATCTTTCTGTTCAAGCGCCATCTAC | 0.38 RPM ratio (pull-down/input)
GATGATTGTTCTCCCAGCTGATGAATTGCAAGCGTCGAGTAAACAAATTTTCCTAATCTTTCTGTTCAAGCGCCATCTAC | 0.974 RPM ratio (pull-down/input)
GATGATTGTTCTCCCAGCTGATGAATTTTGAGCATCGAGTAAACAAATTTTCCTAATCTTTCTGTTCAAGCGCCATCTAC | 0.906 RPM ratio (pull-down/input)
GATGATTGTTCTCCCAGCTGATGAATTGTGTTTATCGAGTAAACAAATTTTCCTAATCTTTCTGTTCAAGCGCCATCTAC | 8.53 RPM ratio (pull-down/input)
GATGATTGTTCTCCCAGCTGATGAATTTGTTTCTTCGAGTAAACAAATTTTCCTAATCTTTCTGTTCAAGCGCCATCTAC | 6.78 RPM ratio (pull-down/input)
GATGATTGTTCTCCCAGCTGATGAATTCAGCCACTCGAGTAAACAAATTTTCCTAATCTTTCTGTTCAAGCGCCATCTAC | 5.07 RPM ratio (pull-down/input)
GATGATTGTTCTCCCAGCTGATGAATTTATATACTCGAGTAAACAAATTTTCCTAATCTTTCTGTTCAAGCGCCATCTAC | 3.39 RPM ratio (pull-down/input)
GATGATTGTTCTCCCAGCTGATGAATTATCAGGCTCGAGTAAACAAATTTTCCTAATCTTTCTGTTCAAGCGCCATCTAC | 0.299 RPM ratio (pull-down/input)

Sequence | binding signal
GATGATTGTTCTCCCAGCTGATGAATTTTTGTATTCGAGTAAACAAATTTTCCTAATCTTTCTGTTCAAGCGCCATCTAC | 2.57 RPM ratio (pull-down/input)
GATGATTGTTCTCCCAGCTGATGAATTATTAGCGTCGAGTAAACAAATTTTCCTAATCTTTCTGTTCAAGCGCCATCTAC | 0.786 RPM ratio (pull-down/input)
GATGATTGTTCTCCCAGCTGATGAATTGCGCATCTCGAGTAAACAAATTTTCCTAATCTTTCTGTTCAAGCGCCATCTAC | 8.03 RPM ratio (pull-down/input)
GATGATTGTTCTCCCAGCTGATGAATTCGCATGTTCGAGTAAACAAATTTTCCTAATCTTTCTGTTCAAGCGCCATCTAC | 1.95 RPM ratio (pull-down/input)
GATGATTGTTCTCCCAGCTGATGAATTCATTTGCTCGAGTAAACAAATTTTCCTAATCTTTCTGTTCAAGCGCCATCTAC | 2.92 RPM ratio (pull-down/input)
GATGATTGTTCTCCCAGCTGATGAATTTGATGTGTCGAGTAAACAAATTTTCCTAATCTTTCTGTTCAAGCGCCATCTAC | 6.14 RPM ratio (pull-down/input)
GATGATTGTTCTCCCAGCTGATGAATTTACAGGCTCGAGTAAACAAATTTTCCTAATCTTTCTGTTCAAGCGCCATCTAC | 0.441 RPM ratio (pull-down/input)
GATGATTGTTCTCCCAGCTGATGAATTTGTGGTGTCGAGTAAACAAATTTTCCTAATCTTTCTGTTCAAGCGCCATCTAC | 6.2 RPM ratio (pull-down/input)
GATGATTGTTCTCCCAGCTGATGAATTGTTTTACTCGAGTAAACAAATTTTCCTAATCTTTCTGTTCAAGCGCCATCTAC | 1.55 RPM ratio (pull-down/input)
GATGATTGTTCTCCCAGCTGATGAATTCTGTTGGTCGAGTAAACAAATTTTCCTAATCTTTCTGTTCAAGCGCCATCTAC | 5.56 RPM ratio (pull-down/input)
GATGATTGTTCTCCCAGCTGATGAATTTGCTTATTCGAGTAAACAAATTTTCCTAATCTTTCTGTTCAAGCGCCATCTAC | 6.84 RPM ratio (pull-down/input)
GATGATTGTTCTCCCAGCTGATGAATTTTTTATATCGAGTAAACAAATTTTCCTAATCTTTCTGTTCAAGCGCCATCTAC | 0.31 RPM ratio (pull-down/input)
GATGATTGTTCTCCCAGCTGATGAATTATACGAGTCGAGTAAACAAATTTTCCTAATCTTTCTGTTCAAGCGCCATCTAC | 0.404 RPM ratio (pull-down/input)
GATGATTGTTCTCCCAGCTGATGAATTTTGTGTGTCGAGTAAACAAATTTTCCTAATCTTTCTGTTCAAGCGCCATCTAC | 5.59 RPM ratio (pull-down/input)
GATGATTGTTCTCCCAGCTGATGAATTATTCCCATCGAGTAAACAAATTTTCCTAATCTTTCTGTTCAAGCGCCATCTAC | 0.334 RPM ratio (pull-down/input)
GATGATTGTTCTCCCAGCTGATGAATTCCCGTCTTCGAGTAAACAAATTTTCCTAATCTTTCTGTTCAAGCGCCATCTAC | 0.33 RPM ratio (pull-down/input)
GATGATTGTTCTCCCAGCTGATGAATTTGGACTGTCGAGTAAACAAATTTTCCTAATCTTTCTGTTCAAGCGCCATCTAC | 0.82 RPM ratio (pull-down/input)
GATGATTGTTCTCCCAGCTGATGAATTCGATATTTCGAGTAAACAAATTTTCCTAATCTTTCTGTTCAAGCGCCATCTAC | 1.79 RPM ratio (pull-down/input)
GATGATTGTTCTCCCAGCTGATGAATTATCGTATTCGAGTAAACAAATTTTCCTAATCTTTCTGTTCAAGCGCCATCTAC | 1.35 RPM ratio (pull-down/input)
GATGATTGTTCTCCCAGCTGATGAATTGGGGACGTCGAGTAAACAAATTTTCCTAATCTTTCTGTTCAAGCGCCATCTAC | 0.307 RPM ratio (pull-down/input)
GATGATTGTTCTCCCAGCTGATGAATTTAGTTGTTCGAGTAAACAAATTTTCCTAATCTTTCTGTTCAAGCGCCATCTAC | 5.93 RPM ratio (pull-down/input)
